Hits are enriched below; roughly 7.5% of the tested compounds scored in any of these assays.
FLuc modulator: qHTS profiling assay for firefly luciferase inhibitor/activator using purifed enzyme and Km concentrations of substrates (counterscreen for miR-21 project); purified FLuc, Km substrates, luminescence inhibition; Luciferin 4-monooxygenase (Photinus pyralis), P08659; Potency, µM (doses to about 57.5 µM), for the others: top-dose activity change, negative = inhibition, usual class: inhibitors; hit rate 6.9% among 360,000;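 also: plate controls were vehicle for no effect and reference inhibitor for full effect; nearly all actives have a fitted effect of over 55% in size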
Target sequence (P08659 whole entry, looked up): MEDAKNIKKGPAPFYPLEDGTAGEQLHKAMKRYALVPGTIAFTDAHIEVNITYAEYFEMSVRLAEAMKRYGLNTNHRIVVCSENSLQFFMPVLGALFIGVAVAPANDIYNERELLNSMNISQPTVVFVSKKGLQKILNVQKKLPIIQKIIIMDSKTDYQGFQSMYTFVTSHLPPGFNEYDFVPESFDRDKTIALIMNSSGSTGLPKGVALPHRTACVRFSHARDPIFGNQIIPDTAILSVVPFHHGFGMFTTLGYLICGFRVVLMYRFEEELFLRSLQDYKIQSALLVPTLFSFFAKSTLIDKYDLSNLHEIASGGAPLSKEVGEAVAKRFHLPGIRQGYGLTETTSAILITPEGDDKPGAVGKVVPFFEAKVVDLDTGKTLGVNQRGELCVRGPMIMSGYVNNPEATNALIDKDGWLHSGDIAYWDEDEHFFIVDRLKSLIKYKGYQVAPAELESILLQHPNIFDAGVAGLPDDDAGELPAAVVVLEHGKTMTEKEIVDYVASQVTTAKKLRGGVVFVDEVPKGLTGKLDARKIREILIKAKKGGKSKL
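Purified P. pyralis luciferase (10nM final) with 10uM D-luciferin and 10uM ATP (Km levels) in 50mM Tris acetate pH 7.5, 10mM Mg acetate, 0.01% Tween-20, 0.05% BSA; qHTS 6-point titration, ~60 µM downward; luminescence read.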
KinaseGlo FLuc: Counterscreen for Luciferase (Kinase-Glo TM) Inhibition. hit rate 0.28% among 200,000. Kinase-Glo luciferase, ATP luminescence, 8 min. Potency, µM (series often up to 38.3 µM), without a hit: at the highest dose activity change, negative = inhibition, usual class: inhibitors. Luciferin 4-monooxygenase (Photuris pensylvanica), Q27757; also: % is scaled to controls: 0 for no effect and ±100 for the full control effect; nearly all actives have a fitted effect of over 60% in size
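Luminescence was the read-out, taken after 8-minute incubation at ambient temperature. Luciferase turned over luciferin with 10 uM ATP in imidazole pH 7.2 buffer containing KCl, MgCl2, Tween 20 and BSA.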
SMN2 splice up: qHTS Assay for Enhancers of SMN2 Splice Variant Expression; HEK293 SMN2-luciferase splicing reporter, luminescence, 30-36 h; Potency, µM (highest dose often 46.1 µM), for the others: at the highest dose activity change, positive = activation, hits mostly activators; hit rate 2.8% among 210,000; AID 1458, 2008; also: % of control where 0% means no effect; nearly all actives have a fitted effect of over 55% in size
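qHTS luciferase splicing reporter: luminescence rises when SMN2 exon 7 is included in transfected HEK293 cells. Compound exposure lasted 30-36 h at 37C, with 4.5 mM final sodium butyrate as control, followed by a ONE-Glo read.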
ELG1 genotoxic: qHTS screen for small molecules that induce genotoxicity in human embryonic kidney (HEK293T) cells expressing luciferase-tagged ELG1. HEK293T ELG1-luciferase reporter, luminescence, 16 h. Potency, µM (doses to about 46 µM), without a hit: at the highest dose activity change, positive = activation, actives largely listed as activators. hit rate 1.3% among 330,000. AID 504466, 2011; also: % of control where 0% means no effect; nearly all actives have a fitted effect of over 60% in size
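After overnight (16 hr) compound treatment at 37 °C, ELG1-luciferase HEK293T cells were lysed with ONE-Glo; luminescence quantified 30 min later at room temperature.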
NPC1 promoter act: qHTS Assay for NPC1 Promoter Activators; Huh7 NPC1 promoter luciferase reporter, 24 h; Potency, µM (top dose mostly 9.22 µM), without a hit: at the top dose activation, usual class: activators; hit rate 2.4% among 320,000; AID 485313, 2010; also: % of control where 0% means no effect; nearly all actives have a fitted effect of over 60% in size
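Luminescence read-out of NPC1 promoter-driven luciferase in stably transfected Huh7 cells; compounds delivered in DMSO and left 24 h at 37C, 5% CO2, qHTS titration format.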
Rab9 promoter act: qHTS Assay for Rab9 Promoter Activators; Huh7 Rab9 promoter-luciferase reporter, luminescence, 24 h; Potency, µM (series often up to 9.22 µM), for the others: at the highest dose activation, negative = inhibition, most hits filed as activators; hit rate 2.8% among 320,000; AID 485297, 2010; also: % of control where 0% means no effect; nearly all actives have a fitted effect of over 60% in size
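Huh7 reporter line, Rab9 promoter upstream of luciferase. Compound exposure 24 h at 37 °C in reduced-serum medium with 10% FBS. Read-out: luminescence.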
* marks the source's active call; other numbers are inactive results. Calls follow the shape of the dose curve; as a rule, active = well fitted curve in the direction sought with a large enough effect; inconclusive = small, poorly fitted or top-dose-only effect, or another doubt; inactive = no such curve, though single readings can be large; an effect the other way counts as inactive or inconclusive. Potency is read from the fitted curve at half-maximal effect.

Screening O=c1/c(=C/c2ccc(O)c([N+](=O)[O-])c2)sc2nc3ccccc3n12 returned FLuc modulator 6.75µM*, KinaseGlo FLuc -6.6%, SMN2 splice up -20.0%, ELG1 genotoxic 12.1%, NPC1 promoter act 26.1% and Rab9 promoter act 2.9%.
Screening O=C(CSc1ccc(-c2nc3ccccc3[nH]2)cn1)N1CCN(C(=O)c2ccco2)CC1 returned FLuc modulator 10.7µM*, KinaseGlo FLuc -18.8%, SMN2 splice up -11.8%, ELG1 genotoxic -15.1%, NPC1 promoter act -0.7% and Rab9 promoter act 10.2%.
For O=C(Nc1ccccc1C(=O)O)c1cc(S(=O)(=O)N2CCOCC2)cs1 the results were FLuc modulator 19µM*, KinaseGlo FLuc -0.3%, SMN2 splice up 8.6%, ELG1 genotoxic 0.6%, NPC1 promoter act 0.6% and Rab9 promoter act 4.4%.
For CC(=O)c1sc(NCc2ccc(C)cc2)nc1C the results were FLuc modulator 15.1µM*, ELG1 genotoxic 23.1µM*, NPC1 promoter act 3.16µM* and Rab9 promoter act 2.82µM*.
COc1ccccc1/C=C/C(=O)Nc1ccc2c(c1)CCC2 was read as FLuc modulator 4.26µM*, KinaseGlo FLuc -0.7%, SMN2 splice up 12.6µM*, ELG1 genotoxic inconclusive, NPC1 promoter act 3.16µM* and Rab9 promoter act 1.78µM*.
For Cc1c(CCC(=O)O)c(=O)oc2cc3oc4c(c3cc12)CCCC4 the results were FLuc modulator 6.01µM*, ELG1 genotoxic 10.1%, NPC1 promoter act 2.1% and Rab9 promoter act 5.2%.
`COc1ccccc1NC(=O)Cn1cc(S(=O)(=O)Cc2ccccc2)c2ccccc21` gave FLuc modulator -2.8%.
Screening COc1ccc(NC(=O)c2csc3c2CCCCC3)c(OC)c1 returned FLuc modulator inconclusive, KinaseGlo FLuc 2.6%, SMN2 splice up 9.3%, ELG1 genotoxic -2.5%, NPC1 promoter act 0.1% and Rab9 promoter act 4.8%.
`CC(OC(=O)Cn1[nH]c(=O)c2ccccc2c1=O)C(=O)c1ccccc1` (stereo not drawn) gave FLuc modulator 2.2%, ELG1 genotoxic 4.0%, NPC1 promoter act -6.0% and Rab9 promoter act 4.6%.
O=c1c(O)c(-c2ccccc2)oc2ccccc12 was read as KinaseGlo FLuc -2.8% and SMN2 splice up -36.2%.
For O=C1NC(=S)N/C1=C\c1ccc(N2CCOCC2)cc1 the results were FLuc modulator 21.3µM*, KinaseGlo FLuc -6.6%, SMN2 splice up 18.2%, ELG1 genotoxic inconclusive, NPC1 promoter act 29.2% and Rab9 promoter act 23.4%.
Screening Cc1cccc(C(=O)Nc2nnc(-c3ccco3)o2)c1 returned FLuc modulator -15.3%, KinaseGlo FLuc 2.2%, SMN2 splice up 27.9%, ELG1 genotoxic 0.6%, NPC1 promoter act 10.0% and Rab9 promoter act 0.6%.
`CC(=O)c1cccc(NC(=O)CC2S/C(=N/N=C/c3ccccc3)NC2=O)c1` (stereo not drawn) gave FLuc modulator -2.0%, KinaseGlo FLuc -0.6%, SMN2 splice up -6.8%, ELG1 genotoxic 4.7%, NPC1 promoter act -0.9% and Rab9 promoter act -2.9%.
COc1ccc(CCNC(=O)c2csc3c2CCCCC3)c(OC)c1 was read as FLuc modulator -5.9% and SMN2 splice up inconclusive.
`CC(C)Oc1ccc(C2CC(=O)N(c3cccc(C(=O)O)c3)C2=O)cc1` (stereo not drawn) gave FLuc modulator 16.9µM*, KinaseGlo FLuc 11.9%, SMN2 splice up 19.2%, ELG1 genotoxic inconclusive, NPC1 promoter act 27.6% and Rab9 promoter act 2.6%.
For CCN1C(=O)c2ccccc2Sc2ccc(NC(=O)Nc3cccc([N+](=O)[O-])c3C)cc21 the results were FLuc modulator -7.6%.
For COc1ccc2c(c1)C(=NNc1ccc(C(=O)O)cc1)c1cc(OC)ccc1-2 the results were FLuc modulator 6.01µM*, ELG1 genotoxic 2.0%, NPC1 promoter act 2.3% and Rab9 promoter act 7.1%.

From PubChem BioAssay
